Measurements as given in PMC12864922, “TDP-43 directly inhibits mRNA accumulation in neurites through modulation of mRNA stability”.
Over roughly 9,900 sequences, “r (bound/input frequency ratio)” has its median near 0.7; the highest 2% begin near 6.5. For the sample, the highest values were picked, then their nearest neighbours and some sequences at random.

B1: ENSMUSG00000029028.98|Lrrc47 (ssRNA)
RNA: GGGAGUUCUACAGUCCGACGAUCGCUUCGAUAUCCGCAUGCUAUGUGGGUGUGCUGUAGAUUCUGUGUAACUGGUUCUUUGCUGUUUCUCUGGGUGUUUUAAGGUGUCUGCUUUUGUCCAGGUGACUGUGGUAAUGUGAGUUUGCAUCAUCAUCAUAGCUCCAAUGUGACUCUCCUGUCUCCUGUCCUCAUGGAUCACUCAGUAACUGCUGGGGAUGUUCUGAAUCAUGUGGCCUGUGGCCGUGCUGGAGAGUCAGGUUGAACGCAGGCAUUCUAUUGAACAGUAUUUAUUUUUCUACAACAUCUCUUGCGGUCGCACUAGUGUGGAAUUCUCGGGUGUCAAGG
B2: ENSMUSG00000090935.301|Synj2bp|248:252 (ssRNA)
RNA: GGGAGUUCUACAGUCCGACGAUCGCUUCGAUAUCCGCAUGCUAGCCUUAGUUGCUAUUUUACAGUACUGUUAAAGGAUCCAUUGGCAUGGGAUGGGAAGCAGCAGGGCCCAAUCAACCAUCAAGACAUCUGAAAAAGAUCAUGUCUCAAGGUGGCACUUGAGCCUUCAAAACUGCUUAACAAUUCUCAGUUUCUAGUGUCAGACAAAAAGCCUAAGGGAAGGAACUGCCCUCCUGGUAGGAUGGACCUGAAUCAGCCUGCUUCUGACUGAGUUAGGAUGAGAAGGCAUUGCAUACGGUUUUCUCUCUUGCGGUCGCACUAGUGUGGAAUUCUCGGGUGUCAAGG
B3: ENSMUSG00000032194.203|Kank2 (ssRNA)
RNA: GGGAGUUCUACAGUCCGACGAUCGCUUCGAUAUCCGCAUGCUACUGCACCUUUCUCUAACUGGGGUUCCUUUCUGGCCCCAGGAUCUCAGUGUGGUUCGUGGGGGGAUUUUGUUGUUGUUUCUUUGUUUCUUUUCUUCAUAAAGAAGAAAAAGGAAACAACUUCUAGAUGUGCCUUGCGAUAGGGAGGACUUUGUCCUCUCAAGUCUCCCUGUCGUAUCCAGAUCACAGCUGAACCCACUGGGCCUUGGCGCCAAACCUCAGCAGGGCAGCAUUGAGACUCAUGGACUAAAGGAAAGUGUUCACUCUUGCGGUCGCACUAGUGUGGAAUUCUCGGGUGUCAAGG
B4: ENSMUSG00000043670.75|Diras1|97:102 (ssRNA)
RNA: GGGAGUUCUACAGUCCGACGAUCGCUUCGAUAUCCGCAUGCUAUUUGAUCCCUGUGGAUCUGAAAACAGGGACCUGGCUAAGGAACUGCUCAUCCCAGUCAGGCCCAGAGAGGUUACCUUGCCUCUCCAUCUCUGUCCCACACACCCCAGCCAUGCCCACUGUCCCUGUCCCUCACAUUCUAUCACUGUGACCUCUGGGGAGUGCCCAUUGACCUCAUCUUCCUUCACUAAUAUCUUAUUUCUUUCACCUGAUCCUGUCCUUUCCCCGUGACCUCUGACCUGUGGCCUUCCCUGGGUCCAGAACUCUUGCGGUCGCACUAGUGUGGAAUUCUCGGGUGUCAAGG
B5: ENSMUSG00000061578.22|Ksr2|4:9;112:122;211:217;222:226 (ssRNA)
RNA: GGGAGUUCUACAGUCCGACGAUCGCUUCGAUAUCCGCAUGCUAACCACACACAUGACGUCACAGAGGCUGUCCACACCUUCGACUUGUACCCCGUUACUCAGGCACGAUCAGGGACCACUCAACUAGGACCAAACUGGGCCAGAGAGGGUCCCAACACACCACACAAGGAGCCACAGACUGAGCACACCACCUCGGACUGUGGAGACCAAGACACAUGCCCAGUGGGCAGACUCAGACUCACACGCUGGACCACACACACCGCAACACACUACACAUGGACAGGGCCAACUGCUAUCCUUCUGCUCUUGCGGUCGCACUAGUGUGGAAUUCUCGGGUGUCAAGG
B6: ENSMUSG00000031028.295|Tub (ssRNA)
RNA: GGGAGUUCUACAGUCCGACGAUCGCUUCGAUAUCCGCAUGCUAUCCCAGGUUGGACACUCGACGAAAGGCACACCUGCUGCAGCAGGUUCUGACACACCUGAGCCAUACAUUGCCAUCAGAGAACCCUCAGCGAGGUAGCCUUUGUUUACAGUCUAGUUUCUAGAGGGCAGUAGGACUUCCAUGCUGGGGCUGGCCUAUCUCCUGAUGAAAGAUUACAGUGCCAUCUCCUUCCCAUAGUUCUGUGUCUGCCCUCCCUCCCUGACUUUAUAGGGAGAAAUCUCCUGACAUUAGAGGUGAUAGAACUCUUGCGGUCGCACUAGUGUGGAAUUCUCGGGUGUCAAGG
B7: ENSMUSG00000031028.549|Tub (ssRNA)
RNA: GGGAGUUCUACAGUCCGACGAUCGCUUCGAUAUCCGCAUGCUAAUAGAUGGACAGCCUGGUUUCCCUUCUCAGCAGUCCUGGCCUCCCCUUCUCUGUAUUCCUUGCCCCAGCUACGAUAUCCUCAUGGGAUUUCAGGAUGCCAGGUGCCAUCAAAGCAUGCUUUUUUGUGGUGCCUAGCACUGUGACUGGGGCCCAACUGCCCUGCAGAGUUGGGACCUUGCACUGCCCUAGACCCUGGCUUUAGAUCUGCUUCAGUCUCCAGAACAGGCUAUGGGAUAGAUUUUUCUUUCAGUUUAUGGCCACUCUUGCGGUCGCACUAGUGUGGAAUUCUCGGGUGUCAAGG
B8: ENSMUSG00000061578.336|Ksr2 (ssRNA)
RNA: GGGAGUUCUACAGUCCGACGAUCGCUUCGAUAUCCGCAUGCUAGGAGUGACCAGUCACCUGCCUCCCAGGGUUCUGCCUUGCCCUUAAGCUAGGGUCCUUCAAGCAUCCACAGACUUAGAGUGUGGUGGUAACAUGCUUGUAAUCCUGGCACUCUGGAGGCUGAGGCAGGAGGAUAACAAGUCUAGACUAUAUAUGAUUUCUGAGGGUCUGUUAGUGAAUAAGUACCUGGAUGACAUGGGACAAGUCCCAGCCUUCCCUGCUCCUGCGCUGCUCUUCCUCUUAUGGGAUAGGGUCUAGGUCAACUCUUGCGGUCGCACUAGUGUGGAAUUCUCGGGUGUCAAGG
B9: ENSMUSG00000061578.503|Ksr2 (ssRNA)
RNA: GGGAGUUCUACAGUCCGACGAUCGCUUCGAUAUCCGCAUGCUAGGGAUUAAAGGUGUGUACCACCAUUGCAAUCUUGAACUCUUGACCAAUAGAAAUCCUAGACUAGUGUUGCUAGGCAACUGACUGUAUUCAGGACACCCAGGGUGGGAGGUGGAUGGAGCUCUUGCCUAACACACACCAAGCCCCAAGUUCCAUCCCCAGUCCCACACAAACCAGAUAUGAUGGUGUGUGCCUAUGUCCCCCACACACGAGAGAGCUGGAGGCAGGAGGAUCAGAAGUUCAGGGCCAUCCUUAAUCAUACACUCUUGCGGUCGCACUAGUGUGGAAUUCUCGGGUGUCAAGG

The binders below were run against TDP-43 (Homo sapiens, UniProt Q13148 1-414) (assay: RNA Bind-n-Seq with designed 260-mer pool; 25 mM Tris-HCl, 150 mM KCl, 3 mM MgCl2, BSA (printed 500 mg/mL), 20 units/mL SUPERase IN; pH not stated; 500 nM RNA pool, 1 h, 4 C; TDP-43 5, 50, 500 nM; high values mean tight binding). Conditions: protein: recombinant; tags: SBP (GST cleaved off with PreScission; pGEX-GST-SBP).
TDP-43, sequence (Q13148 whole entry): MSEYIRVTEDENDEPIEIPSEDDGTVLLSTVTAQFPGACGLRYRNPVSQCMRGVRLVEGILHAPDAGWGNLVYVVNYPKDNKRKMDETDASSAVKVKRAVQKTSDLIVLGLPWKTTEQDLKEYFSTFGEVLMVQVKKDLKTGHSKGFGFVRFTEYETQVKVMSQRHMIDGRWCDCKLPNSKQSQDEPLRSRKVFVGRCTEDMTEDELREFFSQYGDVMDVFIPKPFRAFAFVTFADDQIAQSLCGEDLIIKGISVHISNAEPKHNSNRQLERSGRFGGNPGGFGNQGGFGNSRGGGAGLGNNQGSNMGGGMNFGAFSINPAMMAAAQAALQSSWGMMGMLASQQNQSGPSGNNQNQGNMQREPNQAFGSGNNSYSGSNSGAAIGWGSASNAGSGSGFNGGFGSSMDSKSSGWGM
In short: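 Binding (R) is the ratio of each oligo's mapped-read-normalized abundance in the bound fraction to its abundance in the input. To obtain it, SBP-tagged recombinant TDP-43 (5, 50 or 500 nM) on streptavidin beads was incubated with 500 nM of an in vitro-transcribed 260-nt 3′ UTR oligo pool for 1 h at 4 °C in 25 mM Tris-HCl, 150 mM KCl, 3 mM MgCl2, BSA and SUPERase IN. The RNA retained after washing was released with biotin, then reverse transcribed, amplified by PCR and sequenced.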
In the case of B1, the binding signal is reported as 1.29 R (bound/input frequency ratio). For B2, the binding signal was 0.248 R (bound/input frequency ratio). B3 was tested, and the binding signal was 0.26 R (bound/input frequency ratio). In the case of B4, the binding signal is reported as 2.78 R (bound/input frequency ratio). For B5, the binding signal was 1.84 R (bound/input frequency ratio). In the case of B6, the binding signal is reported as 0.563 R (bound/input frequency ratio). B7 was tested, and the binding signal was 0.419 R (bound/input frequency ratio). B8 was tested, and the binding signal was 0.934 R (bound/input frequency ratio). For B9, the binding signal was 1.74 R (bound/input frequency ratio).
